Measured values from PubChem BioAssay (NCATS).
Records with an inconclusive call do not appear. Activity calls are given as the source filed them. Unless noted, calls come from the whole dose curve; as a rule, active = well fitted curve in the direction sought with a large enough effect; inconclusive = small, poorly fitted or top-dose-only effect, or another doubt; inactive = no such curve, though single readings can be large; an effect the other way counts as inactive or inconclusive.

Experiments:
[1] = qHTS to identify inhibitors of the type 1 interferon - major histocompatibility complex class I in skeletal muscle: primary screen against the NCATS Mechanism Interrogation Plate v5.0 (MIPE) Libary (AID 1347411); note: nearly all actives have a fitted effect of over 65% in size; note: potency is the fitted concentration of half-maximal effect;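 for activity change, negative = inhibition: plate controls were vehicle for no effect and reference inhibitor for full effect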
How it was run: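 Immortalized human C25cl48 myoblasts with HiBit knocked into endogenous HLA-B*08:01 were stimulated with 4.0 ng/ml IFN-beta and exposed to compounds (11-point 1:3 titration, top 46 uM final) for 24 hrs at 37 C; HiBiT lytic luminescence measured.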

[2] = Primary qHTS for inhibitors of nuclear receptor binding SET domain protein 2 (NSD2) in an isogenic RCH-ACV NSD2 p.E1099K mutant (9B) (AID 1645876); note: nearly all actives have a fitted effect of over 70% in size; note: potency is the fitted concentration of half-maximal effect
[3] = Primary qHTS for inhibitors of nuclear receptor binding SET domain protein 2 (NSD2) in an RCH-ACV wild type WT cells (2C) (AID 1645877); note: nearly all actives have a fitted effect of over 70% in size; note: potency is the fitted concentration of half-maximal effect
[4] = molecular target: Glutathione peroxidase 1 (Homo sapiens) (UniProt P07203); experiment: Primary qHTS Assay for Inhibitors of Recombinant Selenoprotein Glutathione Peroxidase 1 (GPX1) (AID 1845191); note: nearly all actives have a fitted effect of over 65% in size
How it was run: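 10 nM GPX1 + cpd, 30 min RT; start w/ 1 mM GSH, 0.5 mM cumene hydroperoxide, 0.5 mM NADPH, 100 nM GR, 0.01% BSA; buffer 50 mM Tris-HCl pH 7.5, 2 mM EDTA, 150 mM NaCl; Fl 340/450, 0 & 15 min.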

[5] = molecular target: Phospholipid hydroperoxide glutathione peroxidase GPX4 (Homo sapiens) (UniProt P36969); experiment: Primary qHTS Assay for Inhibitors of Recombinant Selenoprotein Glutathione Peroxidase 4 (GPX4) (AID 1845192); conditions: outcome: dose series up to 50 µM unless noted; note: % is set by controls: 0 for no effect and ±100 for the full control effect; nearly all actives have a fitted effect of over 65% in size
How it was run: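 NADPH consumption, followed by fluorescence at 340/450 nm between 0 and 15 min, reports GPX4 activity via coupled glutathione reductase (100 nM). Enzyme 200 nM was pre-exposed to compound 30 min; 0.5 mM cumene hydroperoxide and 1 mM GSH served as substrates.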

[6] = qHTS drug screen for cell cycle checkpoint inhibitors in PARPi-resistant BRCA-mutant ovarian cancer cell lines. (AID 1963452; calls by dose curve; note: potency is the fitted concentration of half-maximal effect); conditions: PEO1/OlaR viability, CellTiter-Glo luminescence, 96 h; for Z-AUC: stronger effect = lower value
How it was run: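 PEO1, PEO4 and PEO1/OlaR ovarian cancer cells, 600 per well, exposed 96 h at 37C to a dilution series. Viability read by CellTiter-Glo luminescence, normalized to DMSO and empty wells; activity summarized as Z-AUC.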

[7] = qHTS assay to identify inhibitors of the type 1 interferon - major histocompatibility complex class I in skeletal muscle: Counter screen cell viability and HiBit confirmation (AID 1347412); conditions: iHSKM muscle cells + IFN-b, HiBiT or CellTiter-Glo, 24 h; for activity change, negative = inhibition: at 45.9 µM (top of the series); note: potency is the fitted concentration of half-maximal effect; for activity change, negative = inhibition: % is set by controls: 0 for no effect and ±100 for the full control effect; for all read-outs here: nearly all actives have a fitted effect of over 60% in size
How it was run: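 Luminescence read-out: Nano-Glo HiBiT lytic signal from C-terminally HiBiT-tagged HLA-B in CRISPR-edited human myoblasts, plus CellTiter Glo ATP as viability counter screen. IFN-beta 4.0 ng/ml; 24 hrs treatment at 37 C, 5% CO2.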

[8] = molecular target: Calcium and integrin-binding protein 1 (Homo sapiens) (UniProt Q99828); experiment: Primary qHTS for Identification of Calcium Integrin Binding Protein 1 (CIB1) Competitor (AID 1508620);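 note: GST tagged CIB1 binding a fluorescein labelled alphaIIb integrin peptide tracer; top concentration of the series differs between compounds; % is set by controls: 0 for no effect and ±100 for the full control effect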
How it was run: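 CIB1-GST (1 uM final) and compound incubated 15 min at room temperature before adding FITC-alphaIIb peptide tracer (100 nM final). Competition for binding read by fluorescence polarization (ex 480, em 540) after another 15 min at room temperature.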

[9] = measured here: PEO1 parental Z-AUC

Chain of Phospholipid hydroperoxide glutathione peroxidase GPX4 (Homo sapiens) (P36969 whole entry, looked up): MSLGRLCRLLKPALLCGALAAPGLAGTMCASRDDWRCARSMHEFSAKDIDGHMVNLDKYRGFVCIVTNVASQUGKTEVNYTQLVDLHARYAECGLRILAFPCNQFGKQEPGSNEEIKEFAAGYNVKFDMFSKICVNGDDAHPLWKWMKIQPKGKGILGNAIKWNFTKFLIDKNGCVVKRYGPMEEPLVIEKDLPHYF
Chain of Glutathione peroxidase 1 (Homo sapiens) (P07203 whole entry, looked up): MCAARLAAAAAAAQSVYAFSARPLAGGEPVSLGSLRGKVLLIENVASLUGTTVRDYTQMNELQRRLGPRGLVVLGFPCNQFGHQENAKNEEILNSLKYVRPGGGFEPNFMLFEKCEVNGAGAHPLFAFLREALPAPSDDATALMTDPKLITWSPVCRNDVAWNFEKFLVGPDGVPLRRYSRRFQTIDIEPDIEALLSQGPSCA
Chain of Calcium and integrin-binding protein 1 (Homo sapiens) (Q99828 whole entry, looked up): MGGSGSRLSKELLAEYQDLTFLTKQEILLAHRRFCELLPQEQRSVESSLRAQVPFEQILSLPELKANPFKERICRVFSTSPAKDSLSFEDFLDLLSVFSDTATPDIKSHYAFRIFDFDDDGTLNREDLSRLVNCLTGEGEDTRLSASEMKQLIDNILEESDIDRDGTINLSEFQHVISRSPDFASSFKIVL

C[C@H]1CNC(=O)c2cnn3ccc(nc23)N[C@H](C)c2cc(F)ccc2O1
Potency [1]: 1170 nM (active)
Potency [2]: 1480 nM (active)
Potency [3]: 1180 nM (active)
Potency [4]: inactive
Potency [5]: inactive
Potency [6]: 1550 nM (active)
Z-AUC [6, 9]: -2.09
Z-AUC ([6]; measured here: PEO4 Z-AUC): -2.06
Potency ([7]; HiBiT): 4430 nM (active)

C=CCNc1c(O)cc2c(O)c1C[C@@H](C)C[C@H](OC)[C@H](O)[C@@H](C)/C=C(/C)[C@H](OC(N)=O)[C@@H](OC)/C=C\C=C(\C)C(=O)N2
Potency [1]: 52.3 nM (active)
Potency [2]: 1660 nM (active)
Potency [3]: 1050 nM (active)
Potency [4]: inactive
Potency [5]: inactive
Z-AUC [6]: 0.465 (inactive)
Z-AUC [6, 9]: 0.348
Z-AUC ([6]; measured here: PEO4 Z-AUC): 0.268
Potency ([7]; HiBiT): 44.3 nM (active)

COc1ccc(-n2cnc3cc(C(=O)N4CCCCC4)ccc32)cc1
Potency [1]: inactive
Potency [8]: inactive
Potency [2]: inactive
Potency [3]: inactive
Potency [4]: inactive
Z-AUC [6]: 0.871 (inactive)
Z-AUC [6, 9]: 0.696
Z-AUC ([6]; measured here: PEO4 Z-AUC): 0.92

COc1cc2c3c(n(CCCNCCO)c(=O)c2cc1OC)-c1cc2c(cc1C3=O)OCO2
Potency [1]: 5870 nM (active)
Potency [2]: 26.3 nM (active)
Potency [3]: 29.5 nM (active)
Potency [5]: inactive
Potency [6]: 7.8 nM (active)
Z-AUC [6, 9]: -2.45
Z-AUC ([6]; measured here: PEO4 Z-AUC): -1.56
activity change, negative = inhibition ([7]; HiBiT): -14.1% (inactive)
activity change, negative = inhibition ([7]; Viability): -9.73% (inactive)

COC1=C2C[C@H](C)C[C@H](OC)[C@H](O)[C@@H](C)/C=C(/C)[C@H](OC(N)=O)[C@@H](OC)/C=C\C=C(\C)C(=O)NC(=CC1=O)C2=O
Potency [1]: 2940 nM (active)
Potency [2]: inactive
Potency [3]: inactive
Potency [5]: inactive
Z-AUC [6]: 0.322 (inactive)
Z-AUC [6, 9]: 0.489
Z-AUC ([6]; measured here: PEO4 Z-AUC): 0.496
Potency ([7]; HiBiT): 27.9 nM (active)
